This is an account of results in ChEMBL document CHEMBL3988442, “University of Dundee, Small-Polar-MMV Screening Library” (2021).

The target of this experiment is AMP-activated protein kinase, AMPK (Homo sapiens) (UniProt P54646+O43741+P54619+Q9UGJ0+Q9Y478+Q13131+Q9UGI9). Nature of the experiment: AMP-dependent Kinase enzyme assay. An in vitro enzyme assay that detects ADP turnover that is directly proportional to AMPK activity. This uses naive AMPK that is activated during the assay with MK-8722. The experiment is classed as functional. Conditions: 30 µM. On the set-up: scale not given: direction of the effect not stated beside the values.
Take `CCC(c1ccc(F)cc1F)S(=O)(=O)CCO` (stereo not given): the Percent Effect is -2.09%.
Turning to `CS(=O)(=O)N1CCC(CNc2c(Cl)cccc2C#N)CC1`, the Percent Effect stood at 7.5%.
Turning to `Cc1cnc(CN(C)Cc2cccc(OC(F)(F)F)c2)cn1`, the Percent Effect was -3.05%.
On to `O=C(c1cccnc1)N1CCC(Oc2cccc(C(F)(F)F)c2)CC1`, for which the Percent Effect was -1.51%.
For the compound `Cc1cc(N2CCC(n3cc(CN4CCNCC4)nn3)CC2)ccn1`, the Percent Effect was -7.65%.
`Cc1ccc(C)n1-c1ccsc1C(=O)NCC(=O)N1CCCC1`: the Percent Effect came to 2.6%.
As for `O=S(=O)(Nc1ccc2c(c1)OCCO2)N1CCCCC1`, the Percent Effect is 12.8%.
For `N#Cc1ccc(CNCCc2cc(F)cc3c2OCOC3)cc1`, the Percent Effect stood at 4.17%.
Consider `CCc1nc(C)c(CC(=O)N2CCC3(CC2)OCCCC3O)c(=O)[nH]1` (stereo not given), for which the Percent Effect came to 2.99%.
For the compound `O=C(Nc1ccccc1OCCc1ccccn1)N1CCOCC1`, the Percent Effect was determined as 10.6%.
For `COC(=O)c1ccc(CN(C(C)C)C(C)C)o1`, the Percent Effect was found to be 3.89%.
Take `CN1CC(C(=O)NCCc2ccc3c(c2)OCCO3)CC1=O` (stereo not given): the Percent Effect was 2.3%.
To `Clc1ccccc1CCn1ccnc1-c1cn(C2CCNCC2)nn1` belongs -7.28%.
The value for `CC1(C)OC(=O)N(CCCOc2ccc(F)cc2)C1=O` was -0.642%; that for `Cc1cc(C(=O)N2CCCC(c3ccc(C(=O)O)cc3)C2)c(C)o1` (stereo not given) was 4.65%; that for `CN(CCc1ccccn1)C(=O)Cn1cc(-c2ccccc2)nn1` was -0.117%.
To `O=C(NCc1ccon1)Nc1cc(F)ccc1N1CCCCC1` belongs 5.82%.
As to `O=c1c(CN2CCOCC2)coc2ccc(Cl)cc12`, the Percent Effect is -2.73%.
To `O=C1CSCN1Cc1nc(-c2ccc(N3CCCCC3)cc2)no1` belongs 2.39%; to `COc1ccc(OC)c(C(=O)Nc2cccnc2-n2cncn2)c1`, 2.13%; to `COc1coc(CN2CCCC3(CCC(=O)N(CC4CC4)C3)C2)cc1=O` (stereo not given), 8.74%.
To `O=C(O)CC(CC(=O)N(Cc1ccsc1)C1CC1)c1cccs1` (stereo not given) belongs -2.55%.
The value for `CS(=O)(=O)NCc1cccc(COC2CCCCC2)c1` was 4.87%.
As to `Cc1cc(CNCC2(O)CCOCC2)ccc1F`, the Percent Effect is -5.64%.
To `CC(C)CNC(=O)Nc1cccc(OCC#N)c1` belongs 2%; to `CCCn1cc(NC(=O)Nc2ccc(F)c(C(=O)NC)c2)cn1`, 8.23%; to `O=C(O)c1cn(CC2CCCN(c3nc4ccccc4s3)C2)nn1` (stereo not given), -1.06%.
With `CCOc1ccccc1-n1c(C2CCC2)n[nH]c1=O`, the Percent Effect is 13.5%.
Consider `CNc1nc(C(=O)N2CCCC(COc3ccc(F)cc3)C2)cs1` (stereo not given), for which the Percent Effect was 63.7%.
In the case of `CC(c1nc(C2CC2)no1)N1CCc2c(ncn2C)C1` (stereo not given), the Percent Effect stood at 12%.
For `COc1ccccc1CN(Cc1nc(C)no1)C1CC1`, the Percent Effect was 6.47%.
`CN(CCCO)Cc1cc(Cl)ccc1OCC(O)CN1CCCCCC1` (stereo not given): the Percent Effect was -10.6%.
To `COCC1(C(=O)N[C@H]2CN(c3noc(C)n3)C[C@@H]2C2CC2)CCC1` belongs -1.21%.
As to `Cc1cc(Cl)c(C)c(S(=O)(=O)N2CCN(Cc3ccccn3)CC2)c1Cl`, the Percent Effect turned out to be 1.09%.
Regarding `N#Cc1c(N)nc2c(c1-c1c[nH]nc1C1CCCCC1)CC(N)CC2` (stereo not given), the Percent Effect amounted to 23.9%.
The value for `CC1CCC(O)(CSc2nnnn2C)CC1` (stereo not given) was 3.45%; that for `CCc1cc(NC(CCO)c2ccc(OC)cc2)n2nccc2n1` (stereo not given) was 2.19%; that for `Fc1cccc(-c2n[nH]cc2-c2nc(CN3CCOCC3)no2)c1` was 5.95%.
In the case of `Cc1c(NCCO)cccc1OC1CCCC1`, the Percent Effect was -6.27%.
Consider `COc1cnc(N2CCN(C)CC2)nc1-c1ccnn1C`, for which the Percent Effect is 0.474%.
